Source: PubChem BioAssay (several laboratories)
APOBEC3A inh: APOBEC3A ssDNA deaminase inhibitors, primary screen, selectivity assay for APOBEC3G inhibitor project, biochemical, FAM/TAMRA oligo cleavage fluorescence; DNA dC->dU-editing enzyme APOBEC-3A (Homo sapiens), P31941; recombinant A3A, FAM/TAMRA ssDNA deamination fluorescence; inhibition, % at 20 µM; 330,000 tested, 0.41% active; AID 493011, 2011;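 active = at least 40% inhibition at 20 µM here, with at most 30% in a related deaminase screen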;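 note: plate controls were A3A with DMSO for no effect and wells lacking A3A enzyme for full effect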
Target sequence (P31941 whole entry, looked up): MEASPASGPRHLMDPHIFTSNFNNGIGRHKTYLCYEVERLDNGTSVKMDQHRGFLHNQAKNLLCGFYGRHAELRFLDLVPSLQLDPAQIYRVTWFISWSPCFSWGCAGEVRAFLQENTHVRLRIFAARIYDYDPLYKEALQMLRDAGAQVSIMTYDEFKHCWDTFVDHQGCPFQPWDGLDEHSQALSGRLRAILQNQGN
APOBEC3G inh: APOBEC3G DNA deaminase inhibitors, primary screen, biochemical, fluorescence, single-stranded DNA substrate, uHTS | DNA dC->dU-editing enzyme APOBEC-3G (Homo sapiens), Q9HC16 | recombinant A3G, ssDNA deamination FAM/TAMRA fluorescence | inhibition, % at 20 µM | 330,000 tested, 0.28% active;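 active = inhibition of at least 40% at 20 µM, with no more than 30% in the related APOBEC3A deaminase screen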;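 note: plate controls were DMSO wells with A3G for no effect and wells lacking A3G enzyme for full effect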
Target sequence (Q9HC16 whole entry, looked up): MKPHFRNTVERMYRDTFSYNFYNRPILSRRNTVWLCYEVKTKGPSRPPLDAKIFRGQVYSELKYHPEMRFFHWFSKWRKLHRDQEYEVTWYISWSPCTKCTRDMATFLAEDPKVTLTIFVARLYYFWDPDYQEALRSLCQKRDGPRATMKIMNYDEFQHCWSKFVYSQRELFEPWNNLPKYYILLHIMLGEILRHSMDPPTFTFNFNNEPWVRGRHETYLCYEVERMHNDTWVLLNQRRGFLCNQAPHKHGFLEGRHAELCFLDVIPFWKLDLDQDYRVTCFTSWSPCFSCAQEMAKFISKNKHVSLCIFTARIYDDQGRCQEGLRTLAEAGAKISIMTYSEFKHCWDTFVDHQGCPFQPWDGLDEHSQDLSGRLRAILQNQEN
VLA-4 inh: inhibition in human VLA-4 binding assay, primary screen, VLA-4 allosteric modulator project, MLPCN library, flow cytometry, VLA-4 expressing cells; ligand binding flow cytometry; inhibition, % (about 7 µM as worked out from the volumes in the protocol); 330,000 tested, 0.2% active; AID 2557, 2010; in the data active = inhibition above about 50%
GRK2 inh: compounds blocking aptamer binding on GRK2 – biochemical, human GRK2, bead flow cytometry, HTS, primary screen; Beta-adrenergic receptor kinase 1 (Homo sapiens), P25098; FAM-aptamer displacement from GRK2; inhibition of aptamer binding, % at 10 µM; 330,000 tested, 0.59% active; AID 488847, 2010;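 active = inhibition of aptamer binding above 40%, roughly 3 SD of noise, on plates passing a quality check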;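 note: median bead fluorescence of bound FAM aptamer so fluorescent compounds give negative values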
VLA-4 mod pick: retest of VLA-4 allosteric modulators, confirmation, cell-based, cherry-picked plates, U937, HUTS-21 LIBS antibody; inhibition, % at 6.7 µM; shares compounds with VLA-4 inh; U937 cells, HUTS-21 LIBS mAb binding, flow cytometry; LDV ligand present at threefold Kd; AID 2813, 2010; 1,300 tested, 2% active; in the data active = inhibition above about 40%;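 note: 0% = ligand without compound and 100% = no ligand background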
GRK2 CP1: GRK2 aptamer-displacing inhibitors, retest, confirmation, biochemical, cherry pick 1, bead flow cytometry. bead-bound GRK2, FAM-aptamer displacement. aptamer displacement, % at 10 µM. 2,000 tested, 4% active. shares compounds with GRK2 inh;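 active = aptamer displacement above 40%, near three times the noise of non-fluorescent compounds, on plates passing quality checks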;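 note: negative values mostly reflect intrinsic compound fluorescence rather than true enhancement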
Aptamer quench SP: aptamer fluorescence quenching in GRK2 counter-screen. 2,000 tested, under 10 active. AID 504580. Carboxyfluorescein RNA aptamer on beads, flow cytometry quenching; active compounds read low. shares compounds with GRK2 inh. fluorescence response (% of DMSO), % at 10 µM;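 active = compounds that quench the bead-bound fluorescent RNA probe, cutting fluorescence to under half of the solvent control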;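 note: counterscreen run without GRK2 so only probe quenching by compound is measured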
GRK2 confirm 2: GRK2 aptamer-displacing inhibitors, hit retest, confirmation, biochemical, cherry pick 2, bead flow cytometry | shares compounds with GRK2 inh | bead-bound GRK2, FAM-aptamer displacement | inhibition of aptamer binding, % at 10 µM | 360 tested, under 10 active | AID 504782, 2011;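 active = inhibition of aptamer binding above 40%, about triple the noise seen with nonglowing compounds, on plates passing quality control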;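 note: negative values mostly come from compounds that fluoresce themselves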
FAM quench SP: quenches fluorescent RNA aptamer, GRK2 hit artifact | shares compounds with GRK2 inh | carboxyfluorescein RNA aptamer beads, flow cytometry quenching; active compounds read low | fluorescence response vs DMSO, % at 10 µM | 360 tested, under 10 active | AID 588494;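 active = response vs DMSO under 50%, meaning signal dropped by over half, treated as fluorescence quencher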;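 note: labelled aptamer on streptavidin beads without GRK2 as a quench counter-screen; 100% = bead fluorescence of DMSO wells and lower means quenching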
A3A conf: APOBEC3A deaminase inhibitors, retest, confirmation, selectivity assay for APOBEC3G inhibitor project, biochemical, single concentration, fluorescence readout | shares compounds with APOBEC3A inh | recombinant A3A, ssDNA deaminase UDG fluorescence assay | inhibition, % at 20 µM | 1,400 tested, 63% active;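 active = inhibition reaching a set limit, 80% of the first screen's cutoff, at 20 µM in any replicate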;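 note: plate controls were DMSO wells with A3A for no effect and wells lacking A3A enzyme for full effect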
UDG ctr A3A: E. coli UDG inhibitors, confirmation, counter-screen for APOBEC3A inhibitor project, biochemical, single concentration, fluorescence, FAM/TAMRA oligo | shares compounds with APOBEC3A inh | UDG counterscreen, FAM/TAMRA uracil oligo fluorescence | inhibition, % at 20 µM | 1,000 tested, under 10 active | AID 504714, 2011; call rule not given here
APOBEC3G confirm: APOBEC3G deaminase inhibitor retest, confirmation, biochemical, fluorescence, single-stranded DNA substrate, single concentration. shares compounds with APOBEC3G inh. recombinant A3G ssDNA deaminase, UDG/FAM-TAMRA fluorescence. inhibition, % at 20 µM. 890 tested, 72% active;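 active = inhibition reaching a set limit in any replicate at 20 µM, the limit being 80% of the first screen's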
UDG A3G counter: E. coli UDG inhibitors, confirmation, counter-screen for APOBEC3G inhibitor project, biochemical, single concentration, fluorescence, FAM/TAMRA oligo; shares compounds with APOBEC3G inh; UDG counterscreen; inhibition, % at 20 µM; 710 tested, under 10 active;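 active = compounds giving 40% or more inhibition at 20 µM in any one of the three replicates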;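 note: plate controls were DMSO wells with UDG and oligo for no effect and DMSO wells lacking both for full effect; inhibitors lower the FAM signal released by uracil excision and alkaline cleavage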
An asterisk follows results filed as active; i = inactive; . = no result shown; ! = repeats disagree. An excerpt weighted towards active compounds, which were near 1.4% of everything screened.

SMILES	APOBEC3A inh	APOBEC3G inh	VLA-4 inh	GRK2 inh	VLA-4 mod pick	others
Nc1ccc(CCNc2ncnc3c2ncn3[C@@H]2O[C@H](CO)[C@@H](O)[C@H]2O)cc1	0	0	18	0	6	GRK2 CP1=0;Aptamer quench SP=103
Cc1ccc(S(=O)(=O)C2(C(=O)Nc3ccc4c(c3)OCO4)CC2)cc1	-2	-7	51*	0	1	GRK2 confirm 2=14;FAM quench SP=98
O=C(NC1CCCC1)c1cccc(NC(=O)c2ccco2)c1	-2	0	50*	4	12	GRK2 CP1=2;Aptamer quench SP=99
COc1ccc(C2CC3(CC(C)(C)NC(SC)=N3)Oc3cc(O)cc(C)c32)cc1 (stereo not drawn)	17	1	41	0	-8
CCN1CCC(Nc2ccnc3cc(Cl)ccc23)CC1	0	-6	48	0	-5
O=C(COC(=O)c1ccccc1C(=O)c1ccc(Cl)c([N+](=O)[O-])c1)NC1CCCCCC1	1	-1	62*	1	32
CN1CCC(N(C)S(=O)(=O)c2ccc(NC(=O)COc3ccc(F)cc3)cc2)CC1	64*	13	50*	0	13	A3A conf=58*;UDG ctr A3A=-2
O=C(COc1ccc(/C=N/NC(=O)c2cc3ccccc3o2)cc1Cl)Nc1ccccc1	43	44	78*	54*	61*	GRK2 CP1=23;Aptamer quench SP=123
CCc1ccccc1NC(=O)C1NC(=O)CC1c1ccccc1 (stereo not drawn)	-3	-6	56*	2	4
CC1(C)CC(N2CCCC2)=CC(=[N+]2CCCCC2)C1	51*	19	50*	2	-9	A3A conf=71*;UDG ctr A3A=5
CC(=O)Nc1ccc(N2CCN(c3ccc(F)cc3)CC2)cc1	-1	-5	7	11	.	GRK2 CP1=-1;Aptamer quench SP=103
CCOc1ccccc1NC(=O)CCS(=O)(=O)c1cccc2nonc12	3	1	0	2	.	GRK2 confirm 2=i;FAM quench SP=107
Cc1noc(C)c1COC(=O)CNC(=O)c1ccc(Cl)cc1	-2	-8	-5	0	.
Cc1ccccc1NS(=O)(=O)c1ccc(Cl)cc1	0	-5	-7	1	0
CCc1nn2c(N3CCOCC3)cc(C)nc2c1-c1ccccc1	-1	-4	45	4	13	GRK2 CP1=9;Aptamer quench SP=99
O=C(/C=C/c1ccc(O)c(O)c1)O[C@@H]1C[C@](O)(C(=O)O)C[C@@H](O)[C@H]1O	-2	1	55*!	16	1	GRK2 CP1=-3;Aptamer quench SP=100
Cc1ccc(NC(=O)c2ccc3nc(N4CCOCC4)sc3c2)c(Cl)c1	0	-8	41	0	7
Cc1ccc(-c2nnc(N)s2)cc1	-6	-6	46	0	-4
O=c1c(O)c(-c2cc(O)c(O)c(O)c2)oc2cc(O)cc(O)c12	21	41*	56*	7	5	APOBEC3G confirm=73*;UDG A3G counter=2
CCN(CC)C(=O)CSc1nc2sc3c(c2c(=O)n1CCCOC)CCC3	-6	-6	14	0	.	GRK2 confirm 2=-14;FAM quench SP=100
O=C(Nc1ccc(F)cc1)Nc1cccnc1	.	.	-6	1	-3
CC1CCN(c2nc(CN3CCCCC3)nc3scc(-c4ccccc4)c23)CC1	-3	-3	25	0	.	GRK2 CP1=-3;Aptamer quench SP=94
O=C(/C=C/c1ccccc1[N+](=O)[O-])NCCCn1ccnc1	-4	-4	62*	0	-5
CCn1cc(C(=O)OCc2cccc(Br)c2)c(=O)c2ccc(C)nc21	5	0	54*	1	0
O=C(Nc1ccc2c(c1)OCO2)C1CC(=O)N(c2ccc3c(c2)OCCO3)C1 (stereo not drawn)	3	-3	22	1	.
SMILES	APOBEC3A inh	APOBEC3G inh	VLA-4 inh	GRK2 inh	VLA-4 mod pick	others
CC1Cc2ccccc2N1C(=O)c1nn(C)cc1Br (stereo not drawn)	-3	-9	3	0	.
COc1ccccc1NS(=O)(=O)c1cccc(C(=O)N/N=C(\C)c2ccc(-n3ccnc3)cc2)c1	-5	-8	10	2	.
COc1ccc(CN2C(=O)c3cccnc3C2=O)cc1S(=O)(=O)N1CC(C)Oc2ccccc21 (stereo not drawn)	-2	-3	56*	0	0
Nc1nc2c(nc(SCc3ccccc3Br)n2C2OC(CO)C(O)C2O)c(=O)[nH]1 (stereo not drawn)	-4	-7	-2	4	.
C=CCN1c2ccccc2[C@]23C[C@@H](C(=O)OC)N(C(=O)c4ccc(Br)cc4)C2=NC(C(=O)OC)=C(C(=O)OC)[C@H]13	2	-1	51*	0	12
Cc1ccc(NC(=O)Nc2c(Cl)cccc2Cl)cn1	-9	-10	-4	6	0
CCCCN1C(C(=O)Nc2ncccn2)=C(O)c2ccccc2S1(=O)=O	5	-5	0	4	.	GRK2 CP1=-1;Aptamer quench SP=96
CN(C)CCNc1nc2sc3c(c2c(=O)n1Cc1ccccc1)CCCCC3	-5	-10	.	.	.
